Reference: the supplement of paper PMC6522484
± gives the standard deviation of the averaged measurements.

Tests used:
DLD1 [1] = assay: cell viability (CellTiter-Glo) relative to plate median (fraction of plate median); higher = more viable cells; conditions: 5 µM; treatment time 24 h; reporter: 7TFP
Summary of the method: (§1)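 Luminescence, normalised well by well to the plate median, is tabulated as a mean of independent replicates. There were two replicates, run on colorectal cancer lines stably transduced with lentiviral TCF/Wnt firefly luciferase reporters and dosed with library compounds at a final 5 µM for 24 h. Readouts were firefly luciferase or CellTiterGlo on parallel plates.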

HCT116 = assay: as above; conditions: 5 µM; treatment time 24 h; reporter: TCF4/Wnt
Summary of the method: as §1

SW480 [2] = assay: as above; conditions: 5 µM; treatment time 24 h; reporter: 7TFP
Summary of the method: as §1

DLD1 [3] = assay: TCF/Wnt firefly luciferase reporter signal relative to plate median (fraction of plate median); higher = higher Wnt reporter signal; conditions: 5 µM; treatment time 24 h; reporter: 7TFP
Summary of the method: as §1

SW480 [4] = assay: as above; conditions: 5 µM; treatment time 24 h; reporter: 7TFP
Summary of the method: as §1

SMILES	cell viability (DLD1 [1])	cell viability (HCT116)	cell viability (SW480 [2])	TCF/Wnt firefly luciferase reporter signal (DLD1 [3])	TCF/Wnt firefly luciferase reporter signal (SW480 [4])
CC#C[C@]1(O)CC[C@H]2[C@@H]3CCC4=CC(=O)CCC4=C3[C@@H](c3ccc(N(C)C)cc3)C[C@@]21C	0.972 ± 0.023	1.04 ± 0.12	0.931 ± 0.042	0.891 ± 0.05	1.01 ± 0.063
CC(=O)OC1CCC2(C)C(=CCC3C2CCC2(C)C(C(C)CCCC(C)C)CCC32)C1 (stereo not given)	1.04 ± 0.021	1.05 ± 0.12	0.964 ± 0.051	1.11 ± 0.19	1.11 ± 0.15
O=C(O)c1cc(-c2ccc(F)cc2F)ccc1O	0.973 ± 0.0042	1.07 ± 0.057	1.01 ± 0.021	1.32 ± 0.13	1.16 ± 0.021
CC(C)=CCC[C@@H](C)[C@H]1CC[C@@]2(C)C3=C(CC[C@]12C)[C@@]1(C)CC[C@H](O)C(C)(C)[C@@H]1CC3	1 ± 0.029	1.01 ± 0.12	0.994 ± 0.0085	0.952 ± 0.023	0.83 ± 0.05
CC(=O)N[C@@H](CS)C(=O)O	0.994 ± 0.037	0.988 ± 0.12	0.993 ± 0.0042	1.1 ± 0.14	1.07 ± 0.16
C/C=C(/C(=C/C)c1ccc(O)cc1)c1ccc(O)cc1	0.987 ± 0.018	0.997 ± 0.061	1 ± 0.015	1.07 ± 0.15	1.09 ± 0.071
COC(=O)[C@H]1[C@H]2C[C@@H]3c4[nH]c5cc(OC)ccc5c4CCN3C[C@H]2C[C@@H](OC(=O)c2cc(OC)c(OC)c(OC)c2)[C@@H]1OC	0.932 ± 0.065	1.02 ± 0.07	0.972 ± 0.054	0.974 ± 0.093	1.01 ± 0.018
O=c1c(O)c(-c2ccccc2)oc2cc(O)ccc12	1 ± 0.05	1.06 ± 0.057	1.035 ± 0.0071	1.01 ± 0.044	0.925 ± 0.1
C#C[C@]1(OC(C)=O)CC[C@H]2[C@@H]3CCC4=CC(=O)CC[C@@H]4[C@H]3CC[C@@]21C	0.87 ± 0.018	0.964 ± 0.094	0.973 ± 0.052	0.925 ± 0.022	0.768 ± 0.023
C=CC(C1=CC(=O)C(OC)=CC1=O)c1ccccc1 (stereo not given)	0.983 ± 0.0014	1.05 ± 0.042	1.03 ± 0.021	0.985 ± 0.079	1.01 ± 0.054
NC[C@H]1O[C@H](O[C@H]2[C@H](O)[C@@H](O[C@H]3O[C@H](CO)[C@@H](O)[C@H](N)[C@H]3O)[C@H](N)C[C@@H]2N)[C@H](N)C[C@@H]1O	0.854 ± 0.012	0.922 ± 0.073	0.998 ± 0.06	0.992 ± 0.0042	1.05 ± 0.076
O=c1c(O)c(-c2ccc(O)c(O)c2)oc2c(O[C@@H]3O[C@H](CO)[C@@H](O)[C@H](O)[C@H]3O)c(O)cc(O)c12	0.99 ± 0.057	0.905 ± 0.22	0.976 ± 0.033	1.1 ± 0.078	0.997 ± 0.061
Cc1ncc(CO)c(CO)c1O	1.02 ± 0.033	1.09 ± 0.17	1.02 ± 0.014	0.951 ± 0.11	0.9705 ± 0.0092
CCOC(=O)OC(C)OC(=O)[C@@H]1N2C(=O)[C@@H](NC(=O)[C@H](N)c3ccccc3)[C@H]2SC1(C)C (stereo not given in full)	1.05 ± 0.014	1.01 ± 0.071	1.01 ± 0.014	1.09 ± 0.12	1.08 ± 0.035
O=C(CCCN1CC=C(n2c(=O)[nH]c3ccccc32)CC1)c1ccc(F)cc1	0.995 ± 0.0071	0.868 ± 0.025	0.994 ± 0.023	0.829 ± 0.061	0.895 ± 0.088
O=C(O)COCCN1CCN(C(c2ccccc2)c2ccc(Cl)cc2)CC1 (stereo not given)	0.94 ± 0.054	0.896 ± 0.05	0.955 ± 0.024	1.04 ± 0.035	0.915 ± 0.033
C[C@@H]1NC(=O)[C@@H](N)CNC(=O)[C@H](C2CCNC(=N)N2)NC(=O)/C(=C/NC(N)=O)NC(=O)[C@H](CNC(=O)CC(N)CCCN)NC1=O.N=C1NCC[C@H]([C@@H]2NC(=O)/C(=C/NC(N)=O)NC(=O)[C@H](CNC(=O)C[C@@H](N)CCCN)NC(=O)[C@H](CO)NC(=O)[C@@H](N)CNC2=O)N1	1.03 ± 0.052	0.993 ± 0.081	0.996 ± 0.076	0.816 ± 0.0071	0.871 ± 0.093
CCn1cc(C(=O)O)c(=O)c2cnc(N3CCNCC3)nc21	0.976 ± 0.049	0.943 ± 0.12	1 ± 0.025	0.891 ± 0.21	0.98 ± 0.13
O=C(/C=C/c1ccc(O)c(O)c1)O[C@H](Cc1ccc(O)c(O)c1)C(=O)O	1.04 ± 0.014	0.947 ± 0.09	0.998 ± 0.031	0.854 ± 0.015	0.934 ± 0.054
COc1ccc2[nH]cc(CCNC(C)=O)c2c1	0.961 ± 0.0071	1.11 ± 0.05	0.974 ± 0.052	0.967 ± 0.046	0.983 ± 0.095
CC(C)CCC[C@@H](C)[C@H]1CC[C@H]2[C@@H]3C[C@@H](O)[C@@]4(O)C[C@@H](O)CC[C@]4(C)[C@H]3CC[C@]12C [CHOLESTAN-3beta,5alpha,6beta-TRIOL]	0.991 ± 0.041	0.924 ± 0.083	0.967 ± 0.016	0.9 ± 0.086	0.891 ± 0.076
NC/C=C/C(=O)O	1.03 ± 0.088	1.01 ± 0.095	1 ± 0.068	0.965 ± 0.079	1 ± 0.11
O=C1c2c(O)cccc2C([C@@H]2O[C@H](CO)[C@@H](O)[C@H](O)[C@H]2O)c2cc(CO)cc(O)c21 (stereo not given in full)	1.05 ± 0.1	1.1 ± 0.078	1.015 ± 0.0071	1.2 ± 0.021	1.07 ± 0.05
Cc1ccnc(NS(=O)(=O)c2ccc(N)cc2)n1	0.968 ± 0.059	0.974 ± 0.052	0.953 ± 0.04	0.924 ± 0.019	0.929 ± 0.1
Nc1nc(N)c2nc(-c3ccccc3)c(N)nc2n1	0.843 ± 0.047	0.898 ± 0.0042	0.956 ± 0.037	1.11 ± 0.085	1.05 ± 0.028
COC(=O)[C@H]1[C@H]2C[C@H]3c4[nH]c5ccccc5c4CCN3C[C@@H]2CC[C@@H]1O	0.988 ± 0.06	0.984 ± 0.066	1.06 ± 0.014	1.01 ± 0.039	1.06 ± 0.028
CCN(CC)C(=O)c1cccc(C)c1	0.954 ± 0.041	1.01 ± 0.05	0.991 ± 0.028	1.03 ± 0.079	0.923 ± 0.061
O=C(/C=C/c1ccc(O)c(O)c1)O[C@@H]1C[C@](O)(C(=O)O)C[C@@H](O)[C@H]1O	0.9805 ± 0.0064	0.95 ± 0.071	0.9255 ± 0.0092	0.931 ± 0.096	0.9705 ± 0.0064
CCOC(=O)[C@H](CCc1ccccc1)N[C@@H](C)C(=O)N1CCC[C@H]1C(=O)O	0.971 ± 0.018	1.11 ± 0.085	1 ± 0.029	1.04 ± 0.035	0.994 ± 0.023
COc1cc(-c2coc3cc(OC)c(OC)c(OC)c3c2=O)cc(OC)c1OC	1.04 ± 0.08	1.18 ± 0.14	1.07 ± 0.064	1.05 ± 0.1	1.1 ± 0.028
